Source: PubChem BioAssay
Most compounds without a hit are left out; they make up all but 11% or so of the library.
JMJD2A Tudor inh: qHTS Assay for Inhibitors of JMJD2A-Tudor Domain; Potency, µM (series often up to 114 µM), for inactives: at the top dose activity change, negative = inhibition, hits mostly inhibitors; AID 504339, 2011; AlphaScreen JMJD2A-Tudor / H3K4me3 peptide binding; hit rate 4.4% among 390,000; Lysine-specific demethylase 4A (Homo sapiens), O75164; also: % is scaled to controls: 0 for no effect and ±100 for the full control effect; nearly all actives have a fitted effect of over 50% in size
L3MBTL1 block: qHTS Assay for the Inhibitors of L3MBTL1. hit rate 0.66% among 230,000. AlphaScreen L3MBTL1–H3K9me1 peptide binding. Lethal(3)malignant brain tumor-like protein 1 (Homo sapiens), Q9Y468. Potency, µM (doses to about 57.1 µM), for inactives: top-dose activity, negative = inhibition, hits mostly inhibitors; also: % is scaled to controls: 0 for no effect and ±100 for the full control effect; nearly all actives have a fitted effect of over 60% in size
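First, the protein-peptide complex forms for 30 min at room temperature (L3MBTL1 50 nM, biotinylated H3K9me1 peptide 75 nM). Next, compounds are pin-transferred and incubated 30 min. Finally, AlphaScreen beads are added and read after 30 min.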
G9a inh: qHTS Assay for Inhibitors of Histone Lysine Methyltransferase G9a; Histone-lysine N-methyltransferase EHMT2 (Homo sapiens), Q96KQ7; Potency, µM (titrated, usually from 102 µM), for inactives: at the top dose activity, negative = inhibition, most hits filed as inhibitors; hit rate 8.8% among 350,000; G9a H3K9 monomethylation, AlphaScreen, 2 h; also: % is scaled to controls: 0 for no effect and ±100 for the full control effect; nearly all actives have a fitted effect of over 75% in size
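Step 1: enzyme (final 20 nM) with compound, 15 min RT. Step 2: substrate peptide 500 nM and SAM 20 uM, 2 h RT. Step 3: anti-H3K9me1 antibody and AlphaScreen beads, 10 min, then plate read.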
HP1b chromo inh: HTS for Inhibitors of HP1-beta Chromodomain Interactions with Methylated Histone Tails; AID 540317, 2011; hit rate 0.56% among 390,000; AlphaScreen HP1-beta / biotin-H3K9me3 peptide binding; Chromobox protein homolog 1 (Homo sapiens), P83916; Potency, µM (titrated, usually from 114 µM), for the others: top-dose activity change, negative = inhibition, actives largely listed as inhibitors; also: nearly all actives have a fitted effect of over 70% in size
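HP1-beta protein (50 nM final) preincubated 30 min at room temperature with biotinylated H3(1-18)K9me3 peptide (50 nM) in PBS pH 7.4, 0.01% Tween-20, then compound added for 30 min. AlphaScreen streptavidin donor/nickel chelate acceptor beads (10 ug/mL final), 30 min dark, luminescence read.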
BAZ2B block: qHTS Assay for Inhibitors of BAZ2B | Potency, µM (top dose mostly 114 µM), for inactives: at the highest dose activity change, negative = inhibition, most hits filed as inhibitors | AlphaScreen BAZ2B-H3K14Ac peptide displacement | Bromodomain adjacent to zinc finger domain protein 2B (Homo sapiens), Q9UIF8 | AID 504333, 2011 | hit rate 4.4% among 360,000; also: % is scaled to controls: 0 for no effect and ±100 for the full control effect; nearly all actives have a fitted effect of over 60% in size
Target sequence (Q9UIF8 whole entry, looked up, the tested form may be a part): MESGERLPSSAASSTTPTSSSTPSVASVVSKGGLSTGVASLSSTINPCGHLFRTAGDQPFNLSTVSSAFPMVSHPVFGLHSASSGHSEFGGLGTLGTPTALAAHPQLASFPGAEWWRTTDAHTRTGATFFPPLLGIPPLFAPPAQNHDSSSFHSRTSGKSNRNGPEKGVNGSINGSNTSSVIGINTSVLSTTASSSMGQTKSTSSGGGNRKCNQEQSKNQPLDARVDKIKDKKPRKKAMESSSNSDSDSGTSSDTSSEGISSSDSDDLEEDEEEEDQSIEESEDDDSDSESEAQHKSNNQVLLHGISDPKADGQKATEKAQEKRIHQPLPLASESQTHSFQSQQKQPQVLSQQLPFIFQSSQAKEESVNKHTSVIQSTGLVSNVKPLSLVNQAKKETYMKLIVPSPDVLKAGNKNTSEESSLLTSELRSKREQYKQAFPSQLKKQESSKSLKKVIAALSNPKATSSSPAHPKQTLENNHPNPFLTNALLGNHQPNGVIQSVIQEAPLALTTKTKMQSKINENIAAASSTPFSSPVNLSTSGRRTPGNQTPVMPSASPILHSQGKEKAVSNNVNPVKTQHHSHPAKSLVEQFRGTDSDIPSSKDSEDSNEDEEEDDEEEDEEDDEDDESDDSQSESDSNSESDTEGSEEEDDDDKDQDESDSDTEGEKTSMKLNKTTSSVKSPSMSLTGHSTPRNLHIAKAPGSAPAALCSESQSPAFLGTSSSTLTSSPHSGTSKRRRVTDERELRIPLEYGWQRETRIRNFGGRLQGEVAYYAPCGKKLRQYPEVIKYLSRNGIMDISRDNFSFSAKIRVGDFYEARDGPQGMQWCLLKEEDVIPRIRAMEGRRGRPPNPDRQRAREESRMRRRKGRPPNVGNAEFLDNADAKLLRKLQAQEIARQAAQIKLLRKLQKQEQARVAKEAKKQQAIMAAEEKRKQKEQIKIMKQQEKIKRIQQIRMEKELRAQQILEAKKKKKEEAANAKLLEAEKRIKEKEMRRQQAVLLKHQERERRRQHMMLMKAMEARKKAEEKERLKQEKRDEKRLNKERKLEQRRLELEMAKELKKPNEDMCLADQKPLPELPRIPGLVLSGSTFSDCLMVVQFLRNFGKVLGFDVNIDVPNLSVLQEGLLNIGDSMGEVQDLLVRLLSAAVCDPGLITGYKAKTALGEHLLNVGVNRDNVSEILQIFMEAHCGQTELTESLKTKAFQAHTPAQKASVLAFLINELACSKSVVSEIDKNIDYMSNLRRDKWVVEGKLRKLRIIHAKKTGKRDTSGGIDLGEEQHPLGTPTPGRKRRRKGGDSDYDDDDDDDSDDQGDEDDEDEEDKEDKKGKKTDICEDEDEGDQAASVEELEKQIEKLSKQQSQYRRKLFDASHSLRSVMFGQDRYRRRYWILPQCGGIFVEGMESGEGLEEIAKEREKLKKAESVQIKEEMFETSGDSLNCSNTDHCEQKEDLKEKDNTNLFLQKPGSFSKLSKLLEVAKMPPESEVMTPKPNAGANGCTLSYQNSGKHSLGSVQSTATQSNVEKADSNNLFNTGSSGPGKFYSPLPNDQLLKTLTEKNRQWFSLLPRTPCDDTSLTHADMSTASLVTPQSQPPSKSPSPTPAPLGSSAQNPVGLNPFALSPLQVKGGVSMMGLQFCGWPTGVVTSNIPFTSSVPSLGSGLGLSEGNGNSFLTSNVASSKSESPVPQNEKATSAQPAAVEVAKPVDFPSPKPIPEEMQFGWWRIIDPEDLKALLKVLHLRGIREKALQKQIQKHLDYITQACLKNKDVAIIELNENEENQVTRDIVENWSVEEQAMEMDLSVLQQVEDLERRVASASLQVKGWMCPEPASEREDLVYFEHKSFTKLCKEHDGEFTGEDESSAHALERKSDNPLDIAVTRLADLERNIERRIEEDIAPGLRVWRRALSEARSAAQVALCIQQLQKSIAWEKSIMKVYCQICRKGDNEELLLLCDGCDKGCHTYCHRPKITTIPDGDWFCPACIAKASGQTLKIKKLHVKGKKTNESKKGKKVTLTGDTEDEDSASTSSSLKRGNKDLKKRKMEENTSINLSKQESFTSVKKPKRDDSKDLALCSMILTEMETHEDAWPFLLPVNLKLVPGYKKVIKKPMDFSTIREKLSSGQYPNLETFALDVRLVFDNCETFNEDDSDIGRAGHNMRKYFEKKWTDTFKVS
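Protein-peptide AlphaScreen: BAZ2B 50 nM, b-H3K14Ac 50 nM, 1x PBS pH 7.4 + 0.01% Tween-20. Preincubation 30 min RT; cpd 30 min RT (top 110 uM); beads 20 min RT, light-protected.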
* = called active by the depositor; ? = inconclusive; . = not tested or not shown; ! = a repeat was not active; [ ] = another dose, or the depositor's remark. Calls follow the shape of the dose curve; as a rule, active = well fitted inhibition curve with a large enough effect; inconclusive = small, poorly fitted or top-dose-only effect; inactive = no such curve, though single readings can be large or run the other way. Potency is read from the fitted curve at half-maximal effect.

SMILES	JMJD2A Tudor inh	L3MBTL1 block	G9a inh	HP1b chromo inh	BAZ2B block
C/C(O)=c1/cnc2nc3ccccc3n2c1=O	-5%	25%	?	31%	?
Cc1cccc(NC(=O)CCN2CCN(c3ccccc3F)CC2)c1	-20%	.	4%[59 µM]	45%	5%
COc1cccc(CNCC(O)COc2ccc(C(=O)c3ccccc3)cc2)c1 (stereo not drawn)	56µM*	.	10µM*	?	50µM*
CCc1nnc(NC(=O)CSc2nc(-c3ccc(OC)cc3)ns2)s1	-8%	7%	?	43%	-1%
CSc1cccc(NS(=O)(=O)c2ccc3[nH]cc(C(=O)N4CCCC4)c(=O)c3c2)c1	-8%	.	6%[59 µM]	26%	.
CN1N=C2c3ccccc3CCC2C1c1ccc(C(F)(F)F)cc1 (stereo not drawn)	1%	.	5%	44%	-17%
COc1ccc(C(=O)Nc2nc3n(n2)C(c2ccccc2)C=C(c2ccccc2)N3)cc1 (stereo not drawn)	79µM*	.	25µM*	39%	22µM*
CC(=O)Nc1ccc(S(=O)(=O)Nc2ccc3c(c2)OCO3)cc1	-6%	.	9%	16%	-4%
Cc1csc2nc(COC(=O)c3cccc(NC(=O)COc4ccccc4Cl)c3)cc(=O)n12	-2%	.	8%[12.7 µM]	39%	-2%
Cc1nonc1C(=O)N/N=C/c1ccc(O)c(O)c1	7.1µM*	0%	45µM*	-31%	-36%
Cc1ccccc1-n1c(SCC(=O)c2cc(C)n(C)c2C)nnc1-c1ccncc1	-27%[57.1 µM]	-16%	71µM*	1%	?
CCCn1c(/C=C/c2cc[n+](C)cc2)nc2ccccc21	?	5%	40µM*	12%	?
COc1ccccc1N1CCN(c2nc(C)nc3c2oc2ccccc23)CC1	45µM*	-8%	40µM*	5%	50µM*
Cc1cc2c(s1)c1cnn(Cc3ccc4ccccc4c3)c(=O)c1n2C	-19%	.	.	.	.
NNC(=O)c1nc[nH]c1C(=O)Nc1ccccn1	2.8µM*	?	-31%	38%	2.5µM*
COc1cccc(-n2c(CN3CCN(c4ccccn4)CC3)nc3ccc([N+](=O)[O-])cc3c2=O)c1	-32%	.	28µM*	-7%[57 µM]	56µM*
Cc1cc(C)cc(NC(=O)c2ccc(Cn3nc(C)c(Cl)c3C)o2)c1	-6%	-3%	-12%[59 µM]	32%	5%
CCC(=O)Nc1ccc(-c2nnc(SCC(=O)NCC3CCCO3)n2C)cc1 (stereo not drawn)	-10%	15%	8.9µM*	25%	3%
COc1ccccc1NS(=O)(=O)c1cc(NC(C)=O)ccc1N1CCCCC1	79µM*	-11%	8.9µM*	?	.
Cc1nc(N2CCCC2)c2c(C(=O)Nc3ccc(C)c(Cl)c3)c(C)oc2n1	-14%	.	-6%[59 µM]	48%	7%[57.1 µM]
CCOc1ccc2c(c1)c(=O)c(C(=O)c1ccc3c(c1)OCO3)cn2Cc1ccc(F)cc1	-14%	.	-3%[59 µM]	9%	-18%
CCOC(=O)CSc1nc(-c2ccc(F)cc2)cc(C(F)(F)F)c1C#N	21%	.	2%[59 µM]	76%	13%
CC1CC(C)CN(CCOc2ccc(Cl)cc2Cl)C1 (stereo not drawn)	2.8µM*	.	?	?	56µM*
CN(C)c1ccc(N/C=C/C(=O)c2ccccc2)cc1	?	?	5.6µM*	-20%	?
CC1CCc2c(sc(NC(=O)Cn3cnc([N+](=O)[O-])n3)c2C(N)=O)C1 (stereo not drawn)	-19%	-1%	-26%	25%	.
SMILES	JMJD2A Tudor inh	L3MBTL1 block	G9a inh	HP1b chromo inh	BAZ2B block
COc1ccc2[nH]c(C)c(CCN3C(=O)C4CC=CCC4C3=O)c2c1 (stereo not drawn)	25µM*	-7%	?	-14%	?
CC1(C)NC(=O)N(CCCOc2ccccc2Br)C1=O	-12%	.	15%	7%	5%
CC(=O)N1CCN(CC(=O)Nc2sccc2C#N)CC1	56µM*	.	52%	-12%	-26%
CCC1(c2ccccc2)NC(=O)N(CC(=O)Nc2ccc(N3CCCC3)cc2C)C1=O (stereo not drawn)	45µM*	-21%	1.8µM*	?	45µM*
COc1cc(/C=C2\SC(=O)N(CC(=O)Nc3ccc(C)cc3)C2=O)cc(Cl)c1OCC(=O)O	11µM*	?	?	14µM*	14µM*
Cc1ccc2nc(-c3ccc(NC(=S)NC4CC(C)(C)NC(C)(C)C4)cc3)sc2c1	-34%	-3%	50µM*	-5%	-33%
CCOC(=O)c1ccccc1NC(=O)CSc1cc(C)[nH]c(=O)n1	-1%	.	-3%[59 µM]	27%	0%
O=C(c1ccco1)N1CCN(Cc2ccccc2Br)CC1	8.9µM*	.	20µM*	?	32µM*
O=C(CCN1C(=O)/C(=C/c2ccc(F)cc2)SC1=S)NCCCn1ccnc1	-14%	.	50µM*	35%	?
O=C(Nc1cccc(F)c1)N1CC[C@@]2(CCCN(C(=O)c3ccco3)C2)C1	.	.	-2%[12.7 µM]	.	.
Cc1ccc(-c2cc(C(=O)Nc3ccc(S(=O)(=O)Nc4nc(C)cc(C)n4)cc3)c3ccccc3n2)cc1	-18%	-12%	50µM*	?	?
CCSc1nc(=S)cc(C)[nH]1	-11%	21%	10µM*	4%	19%
CCOC(=O)C(Cc1ccccc1)C(=O)Nc1cccc(C)c1 (stereo not drawn)	-8%	8%	-12%[59 µM]	50%	1%
Cc1ccc(C(=O)N/N=C/c2cc(Br)ccc2O)cn1	56µM*	-3%[2.29 µM]	67%[0.501 µM]	12%	7.9µM*
O=S(=O)(NCC(c1cccs1)S(=O)(=O)c1ccccc1)c1ccccc1 (stereo not drawn)	-11%	.	6%[59 µM]	27%	-2%
CCN(CC)CCNCc1ccc(-c2ccc(Cl)cc2)o1	?	-5%	50µM*	-7%	?
COc1cc(CN2CC(=O)N(c3cc(Cl)ccc3C)C2=S)cc(OC)c1OC	?	.	?	12%	-18%
CCc1ccc(CNc2ncnc3onc(-c4ccc(Cl)cc4)c23)cc1	15%	.	16%[59 µM]	54%	8%
O=C1/C(=C/c2cccs2)SC(=S)N1N1CCOCC1	?	-21%	?	35µM*	?
CCOC(=O)c1cnn(-c2ccc(C(=O)Nc3cc(OC)c(OC)c(OC)c3)cc2)c1N	-12%	.	?	25%	-13%
O=C(CCS(=O)(=O)c1ccccc1)Nc1nc2c(s1)COc1ccccc1-2	-27%	-1%	50µM*	13%	-37%
O=C(CCSCc1cccc(Cl)c1)NCc1ccccc1Cl	24%	.	10%[59 µM]	56%	37%
NC(=O)c1ccc(/C=N/O)nc1	18µM*	?	3.5µM*	21%	32µM*
Cc1nc2c(-c3ccccc3)c(C)nn2c(C)c1CCC(=O)NCc1ccc(F)cc1	6%	.	0%[59 µM]	38%	1%
CCN1CCc2nc(NC(=O)c3ccccc3)sc2C1	-16%	.	?	25%	-18%
CCN(Cc1nc2cc(Cl)ccc2c(=O)[nH]1)C(=O)CN1C(=O)NC2(CCCCC2C)C1=O (stereo not drawn)	-18%	0%	50µM*	-1%	-4%
CC(=O)OCOC(c1ccc2ccccc2c1)P(=O)(OCOC(C)=O)OCOC(C)=O (stereo not drawn)	.	.	0%[59 µM]	.	.
